Source: PMC7862700, “An all-to-all approach to the identification of sequence-specific readers for epigenetic DNA modifications on cytosine”

Assays:
Assay in all cases: DAPPL (digital affinity profiling via proximity ligation, sequencing); 10 mM Tris-HCl pH 7.5, 50 mM NaCl, 1 mM DTT, 4% glycerol, room temperature, 30 min; GST-TFs on glutathione beads, 16-mer random dsDNA library, 0.1% formaldehyde crosslink after washing; high values mean tight binding
[1] = target: T1, FLI1 (Homo sapiens, UniProt Q01543 1-452); settings: protein: recombinant; tags: N-terminal GST; dsDNA, one strand shown
T1 sequence: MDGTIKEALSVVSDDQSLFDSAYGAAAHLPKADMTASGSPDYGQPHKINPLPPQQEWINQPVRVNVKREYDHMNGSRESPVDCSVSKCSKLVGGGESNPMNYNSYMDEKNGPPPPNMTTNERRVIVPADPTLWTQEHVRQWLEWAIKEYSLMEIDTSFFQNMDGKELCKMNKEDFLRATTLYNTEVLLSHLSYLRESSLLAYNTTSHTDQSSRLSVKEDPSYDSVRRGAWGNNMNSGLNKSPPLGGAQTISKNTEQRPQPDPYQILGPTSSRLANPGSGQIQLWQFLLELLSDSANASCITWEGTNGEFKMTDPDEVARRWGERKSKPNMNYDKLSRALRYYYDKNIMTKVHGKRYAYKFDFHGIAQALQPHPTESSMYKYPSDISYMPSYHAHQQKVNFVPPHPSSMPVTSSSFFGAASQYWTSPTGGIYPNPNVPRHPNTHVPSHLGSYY
Outline: (§1)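 Yeast served to express human transcription factors as GST fusions, which were then captured on glutathione beads and labelled with DNA barcodes. Pooled with a tag-only sample, they were incubated with 200 nmole of a 16-mer random double-stranded DNA library for 30 min at room temperature in Tris/NaCl/DTT/glycerol buffer, washed, crosslinked with 0.1% formaldehyde, ligated by proximity, amplified by PCR and sequenced. Dividing each hexamer's read frequency for a factor by its frequency for the tag-only sample gives the binding signal.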

[2] = target: T2, ELK1 (Homo sapiens, UniProt P19419 1-428); settings: protein: recombinant; tags: N-terminal GST; dsDNA, one strand shown
T2 sequence: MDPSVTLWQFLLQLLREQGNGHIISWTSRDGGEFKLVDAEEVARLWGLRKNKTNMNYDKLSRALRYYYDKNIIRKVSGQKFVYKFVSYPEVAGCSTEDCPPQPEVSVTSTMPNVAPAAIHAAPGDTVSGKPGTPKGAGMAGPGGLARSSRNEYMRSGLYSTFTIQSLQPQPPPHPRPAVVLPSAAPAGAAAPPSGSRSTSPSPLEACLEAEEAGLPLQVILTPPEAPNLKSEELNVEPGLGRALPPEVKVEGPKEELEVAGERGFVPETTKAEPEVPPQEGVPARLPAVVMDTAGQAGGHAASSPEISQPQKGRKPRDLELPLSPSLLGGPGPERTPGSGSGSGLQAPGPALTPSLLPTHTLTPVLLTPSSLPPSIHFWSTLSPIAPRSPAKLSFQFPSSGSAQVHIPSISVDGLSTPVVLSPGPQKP
Outline: as §1

[3] = target: T3, GABPA (Homo sapiens, UniProt Q06546 1-454); settings: protein: recombinant; tags: N-terminal GST; dsDNA, one strand shown
T3 sequence: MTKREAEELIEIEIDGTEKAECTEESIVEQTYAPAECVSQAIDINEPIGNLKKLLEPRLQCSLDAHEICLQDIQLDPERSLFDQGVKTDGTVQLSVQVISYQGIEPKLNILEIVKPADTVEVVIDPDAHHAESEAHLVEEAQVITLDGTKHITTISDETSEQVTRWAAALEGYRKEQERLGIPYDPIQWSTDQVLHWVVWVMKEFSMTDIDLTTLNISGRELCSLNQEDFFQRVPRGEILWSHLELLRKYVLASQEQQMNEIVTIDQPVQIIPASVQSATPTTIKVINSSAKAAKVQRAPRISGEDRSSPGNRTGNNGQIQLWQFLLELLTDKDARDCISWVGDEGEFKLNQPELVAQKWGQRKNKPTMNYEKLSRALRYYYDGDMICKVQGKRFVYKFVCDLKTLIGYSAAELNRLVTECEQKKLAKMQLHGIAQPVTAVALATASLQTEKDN
Outline: as §1

[4] = target: T4, ERG (Homo sapiens, UniProt P11308 1-479); settings: protein: recombinant; tags: N-terminal GST; dsDNA, one strand shown
T4 sequence: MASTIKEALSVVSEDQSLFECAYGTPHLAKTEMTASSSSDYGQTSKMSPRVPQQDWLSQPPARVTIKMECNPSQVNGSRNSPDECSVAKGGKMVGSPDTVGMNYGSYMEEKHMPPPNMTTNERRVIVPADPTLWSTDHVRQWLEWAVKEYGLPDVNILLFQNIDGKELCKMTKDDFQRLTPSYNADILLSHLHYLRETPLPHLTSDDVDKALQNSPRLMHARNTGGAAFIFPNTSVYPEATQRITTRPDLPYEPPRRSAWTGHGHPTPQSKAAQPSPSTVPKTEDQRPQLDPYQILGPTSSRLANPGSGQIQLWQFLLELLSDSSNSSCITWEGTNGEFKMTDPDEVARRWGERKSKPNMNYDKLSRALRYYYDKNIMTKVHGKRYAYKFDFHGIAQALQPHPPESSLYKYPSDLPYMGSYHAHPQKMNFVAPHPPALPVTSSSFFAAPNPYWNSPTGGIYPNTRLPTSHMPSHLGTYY
Outline: as §1

[5] = target: ELF1 (Homo sapiens, UniProt P32519 1-619); settings: protein: recombinant; tags: N-terminal GST; dsDNA, one strand shown
Outline: as §1

[6] = target: T5, EHF (Homo sapiens, UniProt Q9NZC4 1-300); settings: protein: recombinant; tags: N-terminal GST; dsDNA, one strand shown
T5 sequence: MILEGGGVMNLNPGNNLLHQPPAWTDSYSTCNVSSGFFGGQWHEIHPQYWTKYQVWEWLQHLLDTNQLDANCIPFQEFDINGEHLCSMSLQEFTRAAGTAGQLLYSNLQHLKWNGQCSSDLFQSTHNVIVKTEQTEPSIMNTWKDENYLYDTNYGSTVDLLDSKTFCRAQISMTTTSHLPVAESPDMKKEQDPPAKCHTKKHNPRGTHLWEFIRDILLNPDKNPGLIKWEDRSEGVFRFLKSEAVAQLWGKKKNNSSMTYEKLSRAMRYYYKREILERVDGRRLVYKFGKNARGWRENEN
Outline: as §1

[7] = target: SPI1 (Homo sapiens, UniProt P17947 1-270); settings: protein: recombinant; tags: N-terminal GST; dsDNA, one strand shown
Outline: as §1

[8] = target: SPIB (Homo sapiens, UniProt Q01892 1-262); settings: protein: recombinant; tags: N-terminal GST; dsDNA, one strand shown
Outline: as §1

[9] = target: T6, ELK3 (Homo sapiens, UniProt P41970 1-407); settings: protein: recombinant; tags: N-terminal GST; dsDNA, one strand shown
T6 sequence: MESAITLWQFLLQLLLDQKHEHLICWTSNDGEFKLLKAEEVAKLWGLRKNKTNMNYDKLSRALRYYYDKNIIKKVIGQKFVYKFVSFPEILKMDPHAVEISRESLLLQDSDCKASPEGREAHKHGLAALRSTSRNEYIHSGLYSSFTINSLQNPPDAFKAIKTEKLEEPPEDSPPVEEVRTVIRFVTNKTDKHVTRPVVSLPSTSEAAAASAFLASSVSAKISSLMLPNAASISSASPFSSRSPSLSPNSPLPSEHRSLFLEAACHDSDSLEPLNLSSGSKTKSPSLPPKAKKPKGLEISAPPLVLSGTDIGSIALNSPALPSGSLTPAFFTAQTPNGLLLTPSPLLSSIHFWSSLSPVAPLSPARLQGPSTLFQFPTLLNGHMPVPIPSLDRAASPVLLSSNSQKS
Outline: as §1

[10] = target: T7, FEV (Homo sapiens, UniProt Q99581 1-238); settings: protein: recombinant; tags: N-terminal GST; dsDNA, one strand shown
T7 sequence: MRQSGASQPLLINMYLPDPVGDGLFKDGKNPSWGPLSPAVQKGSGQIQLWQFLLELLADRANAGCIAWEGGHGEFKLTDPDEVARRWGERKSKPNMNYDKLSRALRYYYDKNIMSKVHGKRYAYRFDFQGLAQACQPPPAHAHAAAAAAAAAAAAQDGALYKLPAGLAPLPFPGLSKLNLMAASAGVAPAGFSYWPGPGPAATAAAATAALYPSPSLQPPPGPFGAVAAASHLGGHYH
Outline: as §1

[11] = target: ETV5 (Homo sapiens, UniProt P41161 1-510); settings: protein: recombinant; tags: N-terminal GST; dsDNA, one strand shown
Outline: as §1

[12] = target: HSF1 (Homo sapiens, UniProt Q00613 1-529); settings: protein: recombinant; tags: N-terminal GST; chain copies: 3; dsDNA, one strand shown
Outline: as §1

[13] = target: T8, SPIC (Homo sapiens, UniProt Q8N5J4 1-248); settings: protein: recombinant; tags: N-terminal GST; dsDNA, one strand shown
T8 sequence: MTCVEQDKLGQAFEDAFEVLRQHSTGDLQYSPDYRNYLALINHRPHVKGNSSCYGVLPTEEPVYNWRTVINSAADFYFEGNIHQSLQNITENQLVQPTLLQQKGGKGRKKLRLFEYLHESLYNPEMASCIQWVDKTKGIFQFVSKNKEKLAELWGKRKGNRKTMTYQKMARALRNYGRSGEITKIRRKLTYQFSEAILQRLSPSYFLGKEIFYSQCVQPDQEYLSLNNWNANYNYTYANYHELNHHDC
Outline: as §1

[14] = target: ELF4 (Homo sapiens, UniProt Q99607 1-663); settings: protein: recombinant; tags: N-terminal GST; dsDNA, one strand shown
Outline: as §1

[15] = target: T9, ELK4 (Homo sapiens, UniProt P28324-2 1-405); settings: protein: recombinant; tags: N-terminal GST; dsDNA, one strand shown
T9 sequence: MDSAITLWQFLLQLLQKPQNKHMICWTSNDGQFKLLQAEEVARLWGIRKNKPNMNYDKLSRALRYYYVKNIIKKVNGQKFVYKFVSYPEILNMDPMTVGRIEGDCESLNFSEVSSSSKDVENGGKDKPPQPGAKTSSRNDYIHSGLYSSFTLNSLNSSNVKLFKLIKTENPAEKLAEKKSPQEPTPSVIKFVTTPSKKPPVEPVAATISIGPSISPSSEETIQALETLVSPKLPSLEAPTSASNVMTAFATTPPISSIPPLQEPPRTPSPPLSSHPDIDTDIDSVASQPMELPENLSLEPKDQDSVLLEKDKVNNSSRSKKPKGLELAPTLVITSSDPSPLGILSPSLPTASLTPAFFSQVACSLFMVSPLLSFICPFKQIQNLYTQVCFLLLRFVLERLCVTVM
Outline: as §1

[16] = target: T10, ETV2 (Homo sapiens, UniProt O00321 1-342); settings: protein: recombinant; tags: N-terminal GST; dsDNA, one strand shown
T10 sequence: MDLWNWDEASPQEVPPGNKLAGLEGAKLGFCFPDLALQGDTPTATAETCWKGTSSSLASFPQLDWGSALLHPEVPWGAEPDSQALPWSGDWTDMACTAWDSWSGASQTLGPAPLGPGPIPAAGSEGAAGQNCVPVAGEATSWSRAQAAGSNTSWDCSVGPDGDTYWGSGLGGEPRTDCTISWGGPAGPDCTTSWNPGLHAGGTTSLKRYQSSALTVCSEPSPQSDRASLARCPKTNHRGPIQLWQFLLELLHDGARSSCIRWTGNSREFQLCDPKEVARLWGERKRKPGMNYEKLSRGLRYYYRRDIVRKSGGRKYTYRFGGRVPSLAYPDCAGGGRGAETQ
Outline: as §1

[17] = target: T11, ELF3 (Homo sapiens, UniProt P78545 1-371); settings: protein: recombinant; tags: N-terminal GST; dsDNA, one strand shown
T11 sequence: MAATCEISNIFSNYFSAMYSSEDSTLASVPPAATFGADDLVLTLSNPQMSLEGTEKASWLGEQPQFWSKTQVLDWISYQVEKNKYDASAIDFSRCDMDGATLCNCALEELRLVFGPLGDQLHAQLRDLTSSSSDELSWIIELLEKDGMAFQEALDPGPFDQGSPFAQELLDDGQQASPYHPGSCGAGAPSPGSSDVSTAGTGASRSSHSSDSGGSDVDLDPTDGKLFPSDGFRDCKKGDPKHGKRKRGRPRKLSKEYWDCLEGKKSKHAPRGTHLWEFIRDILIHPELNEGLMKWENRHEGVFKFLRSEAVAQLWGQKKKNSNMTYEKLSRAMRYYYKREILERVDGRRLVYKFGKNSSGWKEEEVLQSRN
Outline: as §1

[18] = target: CRX (Homo sapiens, UniProt O43186 1-299); settings: protein: recombinant; tags: N-terminal GST; dsDNA, one strand shown
Outline: as §1

[19] = target: ETV1 (Homo sapiens, UniProt P50549 1-477); settings: protein: recombinant; tags: N-terminal GST; dsDNA, one strand shown
Outline: as §1

Sequence of ETV1 (P50549 whole entry): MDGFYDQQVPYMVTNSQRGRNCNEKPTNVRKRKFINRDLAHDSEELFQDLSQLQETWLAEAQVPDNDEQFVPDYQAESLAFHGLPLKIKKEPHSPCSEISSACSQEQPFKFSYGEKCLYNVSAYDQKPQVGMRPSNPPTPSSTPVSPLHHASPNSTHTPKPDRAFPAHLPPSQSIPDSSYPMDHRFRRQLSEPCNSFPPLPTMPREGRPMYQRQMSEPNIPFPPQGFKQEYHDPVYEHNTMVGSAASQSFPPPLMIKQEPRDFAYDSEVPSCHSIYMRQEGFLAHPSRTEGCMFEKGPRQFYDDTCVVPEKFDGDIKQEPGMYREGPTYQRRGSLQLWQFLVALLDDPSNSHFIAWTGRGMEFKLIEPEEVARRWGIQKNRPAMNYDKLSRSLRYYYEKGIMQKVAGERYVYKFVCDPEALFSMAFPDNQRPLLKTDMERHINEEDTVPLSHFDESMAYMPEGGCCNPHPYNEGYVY
Sequence of HSF1 (Q00613 whole entry): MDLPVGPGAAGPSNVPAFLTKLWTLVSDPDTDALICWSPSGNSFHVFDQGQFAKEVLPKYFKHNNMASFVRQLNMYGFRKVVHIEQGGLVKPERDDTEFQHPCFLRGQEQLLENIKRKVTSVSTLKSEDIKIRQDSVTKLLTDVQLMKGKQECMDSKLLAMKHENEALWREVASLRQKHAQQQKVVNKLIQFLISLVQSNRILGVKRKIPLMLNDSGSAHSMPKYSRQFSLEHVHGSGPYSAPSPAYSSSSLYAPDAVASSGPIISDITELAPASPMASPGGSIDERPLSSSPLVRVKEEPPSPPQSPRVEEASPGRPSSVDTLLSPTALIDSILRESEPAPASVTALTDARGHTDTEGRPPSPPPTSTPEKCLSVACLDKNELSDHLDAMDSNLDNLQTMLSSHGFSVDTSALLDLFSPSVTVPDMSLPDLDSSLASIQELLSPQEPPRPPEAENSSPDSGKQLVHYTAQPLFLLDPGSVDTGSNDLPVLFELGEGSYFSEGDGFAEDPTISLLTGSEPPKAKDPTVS
Sequence of ELF1 (P32519 whole entry): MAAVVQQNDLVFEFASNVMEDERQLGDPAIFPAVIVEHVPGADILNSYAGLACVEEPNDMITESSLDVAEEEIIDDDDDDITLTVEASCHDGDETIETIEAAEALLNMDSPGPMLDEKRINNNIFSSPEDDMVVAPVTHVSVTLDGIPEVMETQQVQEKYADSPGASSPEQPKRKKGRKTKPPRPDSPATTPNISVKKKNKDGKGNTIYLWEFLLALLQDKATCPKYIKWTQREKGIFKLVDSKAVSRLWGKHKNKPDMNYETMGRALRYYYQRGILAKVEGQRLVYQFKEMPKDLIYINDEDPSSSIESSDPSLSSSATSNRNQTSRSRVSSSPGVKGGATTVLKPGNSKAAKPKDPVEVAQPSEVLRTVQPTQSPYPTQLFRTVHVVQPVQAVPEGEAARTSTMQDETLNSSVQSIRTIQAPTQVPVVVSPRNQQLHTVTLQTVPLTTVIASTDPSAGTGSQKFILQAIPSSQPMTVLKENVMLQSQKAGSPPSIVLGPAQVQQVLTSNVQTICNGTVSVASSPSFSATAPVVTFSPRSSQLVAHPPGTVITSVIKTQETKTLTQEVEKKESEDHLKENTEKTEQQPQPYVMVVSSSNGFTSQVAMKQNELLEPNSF
Sequence of SPIB (Q01892 whole entry): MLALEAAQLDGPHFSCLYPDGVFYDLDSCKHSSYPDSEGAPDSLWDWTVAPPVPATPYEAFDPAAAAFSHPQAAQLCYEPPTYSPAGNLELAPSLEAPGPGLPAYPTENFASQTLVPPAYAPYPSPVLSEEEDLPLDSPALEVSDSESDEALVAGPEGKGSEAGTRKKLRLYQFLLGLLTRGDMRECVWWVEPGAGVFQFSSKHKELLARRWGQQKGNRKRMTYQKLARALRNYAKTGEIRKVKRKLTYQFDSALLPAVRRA
Sequence of CRX (O43186 whole entry): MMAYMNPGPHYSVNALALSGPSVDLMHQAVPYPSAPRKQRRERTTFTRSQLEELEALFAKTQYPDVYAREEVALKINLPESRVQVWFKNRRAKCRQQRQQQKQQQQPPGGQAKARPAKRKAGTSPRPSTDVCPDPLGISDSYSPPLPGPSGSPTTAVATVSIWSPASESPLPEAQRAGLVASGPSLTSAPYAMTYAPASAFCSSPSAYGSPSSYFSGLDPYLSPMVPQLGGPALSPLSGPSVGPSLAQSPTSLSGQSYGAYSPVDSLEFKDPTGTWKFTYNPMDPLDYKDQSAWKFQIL
Sequence of ETV5 (P41161 whole entry): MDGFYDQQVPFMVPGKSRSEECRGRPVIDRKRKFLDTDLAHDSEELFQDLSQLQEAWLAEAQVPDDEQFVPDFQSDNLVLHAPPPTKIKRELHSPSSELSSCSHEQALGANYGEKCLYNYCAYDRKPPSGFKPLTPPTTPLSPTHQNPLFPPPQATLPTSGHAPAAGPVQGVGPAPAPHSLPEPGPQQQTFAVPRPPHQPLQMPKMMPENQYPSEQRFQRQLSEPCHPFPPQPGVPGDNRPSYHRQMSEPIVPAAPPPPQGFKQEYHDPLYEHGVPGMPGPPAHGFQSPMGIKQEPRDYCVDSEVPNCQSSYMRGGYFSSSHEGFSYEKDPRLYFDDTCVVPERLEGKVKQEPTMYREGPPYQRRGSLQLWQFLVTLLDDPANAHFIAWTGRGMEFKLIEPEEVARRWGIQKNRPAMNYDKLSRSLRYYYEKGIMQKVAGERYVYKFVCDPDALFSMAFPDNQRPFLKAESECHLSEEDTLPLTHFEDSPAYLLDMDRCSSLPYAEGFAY
Sequence of ELF4 (Q99607 whole entry): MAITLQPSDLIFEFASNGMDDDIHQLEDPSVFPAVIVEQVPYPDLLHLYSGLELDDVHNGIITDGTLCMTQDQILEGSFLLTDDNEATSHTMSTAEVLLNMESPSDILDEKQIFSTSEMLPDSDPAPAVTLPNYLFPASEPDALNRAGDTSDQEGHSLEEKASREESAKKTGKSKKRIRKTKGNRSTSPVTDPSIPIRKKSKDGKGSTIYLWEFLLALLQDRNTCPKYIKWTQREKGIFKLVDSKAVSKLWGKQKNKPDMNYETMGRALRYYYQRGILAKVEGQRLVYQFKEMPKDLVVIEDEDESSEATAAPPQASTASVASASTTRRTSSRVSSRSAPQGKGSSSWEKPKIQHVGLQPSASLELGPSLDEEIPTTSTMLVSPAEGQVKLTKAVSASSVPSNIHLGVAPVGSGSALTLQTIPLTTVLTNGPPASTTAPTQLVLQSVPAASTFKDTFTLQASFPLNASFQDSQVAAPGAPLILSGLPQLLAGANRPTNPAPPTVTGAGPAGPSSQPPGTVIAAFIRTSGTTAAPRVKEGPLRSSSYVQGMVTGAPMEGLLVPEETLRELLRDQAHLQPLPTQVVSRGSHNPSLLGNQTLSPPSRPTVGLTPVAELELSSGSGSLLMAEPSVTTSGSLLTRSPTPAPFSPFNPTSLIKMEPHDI

## GACTCC
[1]
  binding signal: 1.35 fold enrichment (6-mer frequency, TF over GST control)
[2]
  binding signal: 1.23 fold enrichment (6-mer frequency, TF over GST control)
[3]
  binding signal: 1.29 fold enrichment (6-mer frequency, TF over GST control)
[4]
  binding signal: 1.3 fold enrichment (6-mer frequency, TF over GST control)
[5]
  binding signal: 1.35 fold enrichment (6-mer frequency, TF over GST control)
[6]
  binding signal: 1.37 fold enrichment (6-mer frequency, TF over GST control)
[7]
  binding signal: 1.35 fold enrichment (6-mer frequency, TF over GST control)
[8]
  binding signal: 1.38 fold enrichment (6-mer frequency, TF over GST control)
[9]
  binding signal: 1.25 fold enrichment (6-mer frequency, TF over GST control)
[10]
  binding signal: 1.32 fold enrichment (6-mer frequency, TF over GST control)
[11]
  binding signal: 1.27 fold enrichment (6-mer frequency, TF over GST control)
[12]
  binding signal: 1.05 fold enrichment (6-mer frequency, TF over GST control)
[13]
  binding signal: 1.34 fold enrichment (6-mer frequency, TF over GST control)
[14]
  binding signal: 1.43 fold enrichment (6-mer frequency, TF over GST control)
[15]
  binding signal: 1.12 fold enrichment (6-mer frequency, TF over GST control)
[16]
  binding signal: 1.26 fold enrichment (6-mer frequency, TF over GST control)
[17]
  binding signal: 1.25 fold enrichment (6-mer frequency, TF over GST control)
[18]
  binding signal: 1.02 fold enrichment (6-mer frequency, TF over GST control)
[19]
  binding signal: 1.29 fold enrichment (6-mer frequency, TF over GST control)
